Assay [1] has as its target Voltage-gated inwardly rectifying potassium channel KCNH2 (Homo sapiens) (UniProt Q12809). Put plainly: qHTS Assay for Small Molecule Inhibitors of the Human hERG Channel Activity (AID 588834).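 Further: lower thallium flux fluorescence means stronger hERG block; nearly all actives have a fitted effect of over 50% in size.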 Further: potency means the concentration at half of the fitted maximal effect. Summed up: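 Cells were infected with hERG-BacMam virus for 4 hrs at room temperature, grown overnight, then seeded at 2000/well. After dye loading and roughly 10 min compound treatment, thallium influx was triggered and fluorescence recorded.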
(Quantitative high-throughput screening tests each substance at several concentrations.)

In assay [2] the target is Luciferin 4-monooxygenase (Photinus pyralis) (UniProt P08659). Put plainly: Biochemical firefly luciferase enzyme assay for NPC (AID 624030).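 Further: purified P. pyralis luciferase at 10 nM with luciferin and ATP substrate; series mostly up to about 59 µM; nearly all actives have a fitted effect of over 70% in size.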 Summed up: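 Purified P. pyralis luciferase at 10 nM in 50 mM Tris Acetate (final), luminescence read within 5 minutes of enzyme addition to compounds. Activity normalised to PTC124 versus DMSO; concentration-response curves classed by r2, magnitude and activity.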
Luciferin 4-monooxygenase (Photinus pyralis), sequence (P08659 whole entry, looked up): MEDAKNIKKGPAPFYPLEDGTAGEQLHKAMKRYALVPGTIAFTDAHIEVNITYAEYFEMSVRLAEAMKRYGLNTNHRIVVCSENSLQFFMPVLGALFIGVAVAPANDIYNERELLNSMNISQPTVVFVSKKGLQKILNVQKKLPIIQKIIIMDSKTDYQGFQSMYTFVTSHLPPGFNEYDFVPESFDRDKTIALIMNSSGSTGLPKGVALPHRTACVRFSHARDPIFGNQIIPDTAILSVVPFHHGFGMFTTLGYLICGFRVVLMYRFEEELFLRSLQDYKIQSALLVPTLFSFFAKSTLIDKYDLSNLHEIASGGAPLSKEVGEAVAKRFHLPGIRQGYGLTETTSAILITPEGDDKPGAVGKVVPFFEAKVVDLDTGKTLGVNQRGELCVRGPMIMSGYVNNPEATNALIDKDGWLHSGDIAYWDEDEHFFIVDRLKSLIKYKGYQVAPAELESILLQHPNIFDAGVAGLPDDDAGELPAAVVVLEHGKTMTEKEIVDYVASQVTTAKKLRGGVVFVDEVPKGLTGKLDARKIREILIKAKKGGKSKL

The nature of assay [3]: S16 Schwann cell viability assay (CellTiter-Glo assay) (AID 624031).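 Further: native untransfected S16 rat Schwann cells; cellular ATP luminescence as a viability measure; series mostly up to about 58 µM; nearly all actives have a fitted effect of over 70% in size.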 Summed up: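 Parental S16 cells, 24 h compound, 37 °C. ATP-luminescence viability; DMSO = 0% activity, empty wells as reference; curves classified by fit quality and efficacy.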
A short description of assay [4]: S16 Schwann cell PMP22 intronic element firefly luciferase assay (AID 624032). Further: nearly all actives have a fitted effect of over 30% in size. Further: potency means the concentration at half of the fitted maximal effect. Summed up:
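Rat S16 Schwann cells stably carrying firefly luciferase driven by a PMP22 intronic element, in 10% FBS, treated 24 h at 37 C. ONE-Glo luminescence normalized to PTC124 control and DMSO (0%); curves classed by r2, magnitude and activity.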

Assay [5] can be described thus: S16 Schwann cell PMP22 intronic element beta-lactamase assay (AID 624044; calls by dose curve; further: nearly all actives have a fitted effect of over 15% in size). Summed up:
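Beta-lactamase reporter under a PMP22 intronic regulatory element in stable S16 rat Schwann cells; 24 h compound exposure. 460 nm blue signal normalized between DMSO (0%) and potassium clavulanate, with 535 nm FRET tracking viability; curves classed by r2 and response.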

The target of assay [6] is Glutaminase kidney isoform, mitochondrial (Homo sapiens) (UniProt O94925). Put plainly: qHTS for Inhibitors of Glutaminase (GLS): LOPAC Validation (AID 624146). Further: nearly all actives have a fitted effect of over 60% in size. Further: potency means the concentration at half of the fitted maximal effect. Put shortly: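 Compounds were pin-transferred onto hKGA, after which L-glutamine (1 mM solution) and a detection mix of glutamate oxidase, HRP and Amplex Red were added. Initial and 30 min RT fluorescence reads were collected.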
Glutaminase kidney isoform, mitochondrial (Homo sapiens), sequence (O94925 whole entry, looked up, canonical isoform): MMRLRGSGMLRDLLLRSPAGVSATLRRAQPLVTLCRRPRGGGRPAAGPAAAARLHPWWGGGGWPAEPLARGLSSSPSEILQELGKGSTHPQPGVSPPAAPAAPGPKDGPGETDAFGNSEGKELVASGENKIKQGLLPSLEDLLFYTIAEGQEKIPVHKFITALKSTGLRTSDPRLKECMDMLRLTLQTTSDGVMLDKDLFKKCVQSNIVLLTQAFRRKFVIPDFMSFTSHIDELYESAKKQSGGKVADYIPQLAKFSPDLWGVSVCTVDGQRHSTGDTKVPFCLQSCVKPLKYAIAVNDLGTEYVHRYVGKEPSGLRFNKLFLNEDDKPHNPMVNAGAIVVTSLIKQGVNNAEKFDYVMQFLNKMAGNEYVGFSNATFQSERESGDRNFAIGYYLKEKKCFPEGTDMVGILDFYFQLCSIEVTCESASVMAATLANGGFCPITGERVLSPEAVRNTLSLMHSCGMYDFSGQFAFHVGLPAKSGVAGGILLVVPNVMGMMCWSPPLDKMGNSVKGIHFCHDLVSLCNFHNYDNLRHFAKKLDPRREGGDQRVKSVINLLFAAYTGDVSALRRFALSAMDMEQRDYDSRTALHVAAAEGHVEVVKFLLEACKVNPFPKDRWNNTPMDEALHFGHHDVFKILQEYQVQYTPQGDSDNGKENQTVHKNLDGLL

Several values for one entry are separate records, joined by “and”; a condition that tells them apart may be missing. Identical values can stand only once. Inconclusive results are not listed. Activity calls are given as the source filed them. Unless noted, the call rests on the fitted dose curve; in most records, active means well fitted curve in the direction sought with a large enough effect; inconclusive means small, poorly fitted or top-dose-only effect, or another doubt; inactive means no such curve, though single readings can be large; an effect the other way counts as inactive or inconclusive.

Voltage-gated inwardly rectifying potassium channel KCNH2 (Homo sapiens), sequence (Q12809 whole entry, looked up): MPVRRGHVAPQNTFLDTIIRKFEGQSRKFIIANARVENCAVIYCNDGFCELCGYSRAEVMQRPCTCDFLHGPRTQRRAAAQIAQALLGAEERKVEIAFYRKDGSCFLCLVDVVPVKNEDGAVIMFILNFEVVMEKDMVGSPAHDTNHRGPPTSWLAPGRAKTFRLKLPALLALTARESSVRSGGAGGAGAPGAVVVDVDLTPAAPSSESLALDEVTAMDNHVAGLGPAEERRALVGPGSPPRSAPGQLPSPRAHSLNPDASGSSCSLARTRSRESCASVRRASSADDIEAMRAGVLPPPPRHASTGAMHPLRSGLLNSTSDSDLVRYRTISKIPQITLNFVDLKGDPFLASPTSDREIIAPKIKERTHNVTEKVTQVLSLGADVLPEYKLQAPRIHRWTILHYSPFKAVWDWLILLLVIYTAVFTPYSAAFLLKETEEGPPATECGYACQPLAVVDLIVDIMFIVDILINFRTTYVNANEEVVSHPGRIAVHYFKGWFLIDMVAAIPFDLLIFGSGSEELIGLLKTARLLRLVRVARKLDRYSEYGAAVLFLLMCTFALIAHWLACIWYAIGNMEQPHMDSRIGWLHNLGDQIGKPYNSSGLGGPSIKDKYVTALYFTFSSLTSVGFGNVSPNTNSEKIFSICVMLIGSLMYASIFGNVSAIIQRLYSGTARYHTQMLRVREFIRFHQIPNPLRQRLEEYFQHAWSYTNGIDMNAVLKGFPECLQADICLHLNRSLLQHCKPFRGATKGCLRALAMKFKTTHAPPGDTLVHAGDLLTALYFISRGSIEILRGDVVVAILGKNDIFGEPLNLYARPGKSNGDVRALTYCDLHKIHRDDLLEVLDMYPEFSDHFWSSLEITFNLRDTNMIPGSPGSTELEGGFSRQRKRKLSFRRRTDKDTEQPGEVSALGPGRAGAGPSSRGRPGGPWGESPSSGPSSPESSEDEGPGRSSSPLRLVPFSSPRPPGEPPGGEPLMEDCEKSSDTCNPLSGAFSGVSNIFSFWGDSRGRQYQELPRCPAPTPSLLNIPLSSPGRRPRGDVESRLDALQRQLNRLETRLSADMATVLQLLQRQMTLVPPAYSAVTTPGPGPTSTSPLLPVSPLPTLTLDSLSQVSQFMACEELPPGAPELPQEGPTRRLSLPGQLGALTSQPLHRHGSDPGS

As for `FC(F)(F)c1cccc(C2=CCN(CCc3ccc4ccccc4c3)CC2)c1`, the Potency in assay [1] is 1.58 µM (active). Moreover, the Potency result in assay [2], in assay [3] and in assay [4] was “inactive” each time.

On to `O=c1oc2ccccc2c(O)c1C(CC(O)c1ccc(-c2ccc(Br)cc2)cc1)c1ccccc1` (stereo not given), for which the Potency result in assay [1] was “inactive”.

For the molecule `O=P1(NCCCl)OCCCN1CCCl` (stereo not given), the Potency result in assay [1], in assay [2], in assay [3], in assay [4] and in assay [5] was “inactive” in each case.

As for `C=C1CC[C@@]2(O)[C@H]3Cc4ccc(O)c5c4[C@@]2(CCN3CC2CC2)[C@H]1O5`, the Potency entry in assay [1], in assay [2], in assay [3] and in assay [4] was “inactive” throughout.

On to `CC[N+]1(C)CCCC(OC(=O)C(O)(c2ccccc2)c2ccccc2)C1` (stereo not given), for which the Potency result in assay [1], in assay [2] and in assay [3] was “inactive” throughout.

With `COc1ccccc1N1CCNCC1`, the Potency entry in assay [1], in assay [2], in assay [3], in assay [4], in assay [5] and in assay [6] was “inactive” throughout.

Consider `Cn1c(CCCC(=O)O)nc2cc(N(CCCl)CCCl)ccc21`, for which the Potency entry in assay [1], in assay [2] and in assay [3] was “inactive” in each case. Besides, the Potency in assay [4] was 1.02 µM (active).

Regarding `C#CCOC(C(=O)OCCN(C)C)(c1ccccc1)c1ccccc1`, the Potency entry in assay [1], in assay [2], in assay [3], in assay [4] and in assay [5] was “inactive” each time.

For the molecule `CN(C)CCc1ccc(O)cc1`, the Potency entry in assay [1], in assay [2], in assay [3] and in assay [4] was “inactive” each time.

For `CC(=O)Nc1cc([As](=O)(O)O)ccc1O`, the Potency entry in assay [1], in assay [2], in assay [3] and in assay [4] was “inactive” each time.

As for `CC(C)=CC1C(C(=O)OCc2cccc(Oc3ccccc3)c2)C1(C)C` (stereo not given), the Potency entry in assay [1], in assay [2], in assay [3], in assay [4] and in assay [5] was “inactive” in each case.

Take `CC1NCCOC1c1ccccc1` (stereo not given): the Potency result in assay [1], in assay [2], in assay [3] and in assay [4] was “inactive” each time.

Regarding `Clc1cccc(N2CCNCC2)c1`, the Potency result in assay [1], in assay [2], in assay [3] and in assay [4] was “inactive” throughout.

With `CC[C@@H](CO)NC(=O)[C@@H]1C=C2c3cccc4c3c(cn4C)C[C@H]2N(C)C1`, the Potency result in assay [1], in assay [2], in assay [3], in assay [4] and in assay [5] was “inactive” throughout.

`CCN(CC)CCN1C(=O)CN=C(c2ccccc2F)c2cc(Cl)ccc21`: the Potency in assay [1] was 3.98 µM (active). Moreover, the Potency result in assay [2], in assay [3], in assay [4] and in assay [5] was “inactive” throughout.

For the molecule `CCN(C(C)=O)c1cccc(-c2ccnc3c(C#N)cnn23)c1`, the Potency entry in assay [1], in assay [2], in assay [3] and in assay [4] was “inactive” throughout.

Regarding `CC(C)[N+](C)(CCOC(=O)C1c2ccccc2Oc2ccccc21)C(C)C`, the Potency entry in assay [1] was “inactive”.

Turning to `O=[N+]([O-])c1cc([As](=O)(O)O)ccc1O`, the Potency result in assay [1], in assay [2], in assay [3], in assay [4] and in assay [5] was “inactive” in each case.

On to `CC(C)(C)NCC(O)c1cc(Cl)c(N)c(Cl)c1` (stereo not given), for which the Potency result in assay [1], in assay [2] and in assay [3] was “inactive” in each case.

`CCC1(C2=NCCN2)Cc2ccccc2O1` (stereo not given): the Potency entry in assay [1], in assay [2], in assay [3] and in assay [4] was “inactive” each time.

As for `NP(N)(=O)NC(=O)c1ccc(F)cc1`, the Potency entry in assay [1], in assay [2], in assay [3] and in assay [4] was “inactive” in each case.

For `CN1C(=S)CN=C(c2ccccc2)c2cc(Cl)ccc21`, the Potency result in assay [1], in assay [2], in assay [3], in assay [4] and in assay [5] was “inactive” each time.

In the case of `C#CCN(C)[C@H](C)Cc1ccccc1`, in assay [1], the Potency result is “inactive”.

For `CC[N+](CC)(CC)CC`, the Potency result in assay [1], in assay [2] and in assay [3] was “inactive” each time.

`CCC(C(N)=O)N1CCCC1=O` (stereo not given): the Potency entry in assay [1], in assay [2], in assay [3] and in assay [4] was “inactive” throughout.

On to `CC(CCc1ccccc1)NC(C)C(O)c1ccc(O)cc1` (stereo not given), for which the Potency in assay [1] was 7.08 µM (active) and 2 µM (active). Also, the Potency entry in assay [2] and in assay [3] was “inactive” in each case.

With `COC[C@H]1OC(=O)c2coc3c2[C@@]1(C)C1=C(C3=O)C2CCC(=O)[C@@]2(C)C[C@H]1OC(C)=O` (stereo not given in full), the Potency in assay [6] is 11.2 µM (active).

For the molecule `O=c1[nH]c2ccccc2n1CCCN1CCC(n2c(=O)[nH]c3cc(Cl)ccc32)CC1`, the Potency result in assay [2] and in assay [6] was “inactive” each time. The Potency in assay [4] was 36.1 µM (active).

For `CC(O)(CS(=O)(=O)c1ccc(F)cc1)C(=O)Nc1ccc(C#N)c(C(F)(F)F)c1` (stereo not given), the Potency result in assay [6] was “inactive”.

For `CCCN1CCC[C@@H]2Cc3[nH]ncc3C[C@H]21`, the Potency entry in assay [2], in assay [3], in assay [4] and in assay [6] was “inactive” throughout.

With `Cc1c(OCC(F)(F)F)ccnc1CS(=O)c1nc2ccccc2[nH]1` (stereo not given), the Potency result in assay [4] is “inactive”.

The values are drawn from PubChem BioAssay (NCATS).
